According to PubChem BioAssay:
The source made the active and inactive calls. Unless noted, no rule for the calls is given here.

Tests used:
[1] = kinase inhibitors against Plasmodium liver-stage infection, cell-based, known kinase inhibitor set, luminescence, hepatoma host viability (AID 624392); settings: Plasmodium liver stage in hepatoma cells, luciferase luminescence, concentration not given here; liver cell % of control: measured here: host liver cell viability; parasite % of control: stronger effect = lower value;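 also: infected cells incubated roughly two days before readout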
[2] = modulators of glucocorticoid suppression of NF-kB, cell-based, luciferase, IL-1B stimulus, dexamethasone (AID 624486); settings: NF-kB luciferase reporter, IL-1B + dexamethasone, luminescence; percent of negative control (+Dex): actives lie on both sides, concentration not given here; z-score: measured here: IL-1B alone, no Dex;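 as to percent of negative control (+Dex): 100% = mean signal of vehicle control wells on the plate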
[3] = kinase inhibitors altering Pseudomonas killing of worms, whole organism (AID 651566);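 also: tested at 14 µM; sign flipped so higher z means a lower ratio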; settings: C. elegans killed by P. aeruginosa, survival ratio
[4] = activators of macrophage pro-inflammatory response, cell-based, murine, luminescence (AID 652131); settings: murine macrophage pro-inflammatory reporter, stronger effect = higher value
[5] = IRF3 reporter activation in THP-1 macrophages, cell-based, PMA-stimulated THP-1, luminescence (AID 1053176); settings: PMA-differentiated THP-1, IRF3 reporter luminescence; stronger effect = higher value
[6] = survival rescue of mitochondrial mutant cells in low glucose, primary screen, MELAS cybrids, Rieske KO mouse fibroblasts, CellTiter-Glo (AID 1508586;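 active = mean z-score across replicates of 1.96 or higher in either the MELAS or the Rieske mutant cell line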;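 also: z relative to plate mean and SD of compound and empty wells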)
[7] = MELAS cybrid survival, CellTiter-Glo 48 h, stronger effect = higher value
[8] = Rieske KO mouse fibroblast survival, CellTiter-Glo 72 h

| SMILES | liver cell % of control [1] [%] | parasite % of control [1] | percent of negative control (+Dex) [2] | z-score [2] | z-score [3] | z-score [4] | fraction signal [5] | z-score [6, 7] | z-score [6, 8] |
| --- | --- | --- | --- | --- | --- | --- | --- | --- | --- |
| CS(=O)(=O)CCNCc1ccc(-c2ccc3ncnc(Nc4ccc(OCc5ccccc5)c(Br)c4)c3c2)o1 | 107 | 127% (inactive) | 82% (inactive) | -0.54 | 0.135 (inactive) | 2.09 (inactive) | 0.0015 (inactive) | 0.203 (inactive) | -0.567 |
| CCS(=O)(=O)c1ccc(OC)c(Nc2ncc(-c3cccc(F)c3)o2)c1 | 140 | 19.6% (inactive) | 84.5% (inactive) | -0.335 | -0.615 (inactive) | -0.303 (inactive) | -0.0005 (inactive) | 1.69 (inactive) | -0.478 |
| Cc1[nH]nc2c1N=C(c1ccccc1Cl)c1cc([N+](=O)[O-])ccc1N2 | 92.3 | 32.5% (inactive) | 104% (inactive) | -1.15 | – | – | -0.0135 (inactive) | – | – |
| CS(=O)(=O)c1ccc(Oc2nccc(-c3c(-c4ccc(F)cc4)ncn3C3CCNCC3)n2)cc1 | 78.7 | 128% (inactive) | 92% (inactive) | 0.015 | -0.505 (inactive) | -0.16 (inactive) | -0.008 (inactive) | -0.0537 (inactive) | -0.376 |
| COc1ccccc1Oc1nccc(-c2c(-c3ccc(F)cc3)ncn2C2CCNCC2)n1 | 89.7 | 136% (inactive) | 104% (inactive) | 0.275 | 0.105 (inactive) | 0.324 (inactive) | 0.001 (inactive) | -0.339 (inactive) | -0.367 |
| COc1cc2ncn(-c3cc(O[C@@H](C)c4ccccc4Cl)c(C(N)=O)s3)c2cc1OC | 100 | 110% (inactive) | 124% (inactive) | 2.36 | -0.555 (inactive) | -0.639 (inactive) | -0.002 (inactive) | -0.552 (inactive) | 0.815 |
| N#Cc1c(NC(=O)c2cccc3ccccc23)sc2c1CCCN2C(=O)C1CC1 | 190 | 15.9% (inactive) | 106% (inactive) | -0.12 | -0.17 (inactive) | -0.734 (inactive) | 0.002 (inactive) | -0.726 (inactive) | -0.0978 |
| CC(C)(C)c1ccc(Oc2nccc(-c3c(-c4ccc(F)cc4)ncn3C3CCNCC3)n2)cc1 | 81.4 | 76.7% (inactive) | 106% (inactive) | 0.75 | 0.215 (inactive) | -0.618 (inactive) | 0 (inactive) | -0.424 (inactive) | 0.0471 |
| Fc1ccc(Oc2nccc(-c3c(-c4ccc(F)cc4)ncn3C3CCNCC3)n2)cc1 | 104 | 122% (inactive) | 107% (inactive) | 1.11 | -1.01 (inactive) | 7.24 (active) | 0 (inactive) | -0.283 (inactive) | -0.391 |
